# Screening data as filed in PubChem.
# ELG1 repair inh = blocks ELG1-dependent DNA repair in HEK293T cells; HEK293T ELG1-luciferase reporter, luminescence, 16 h; DNA damage induced by 5-fluorouridine; 2.3% of 330,000 active; Potency, µM (titrated, usually from 46.1 µM), hits mostly inhibitors; note: nearly all actives have a fitted effect of over 55% in size
#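 HEK293T cells expressing luciferase-tagged ELG1 (2,000/well) received 5-Fluorouridine plus compound or DMSO for 16 hr at 37 °C. Luciferase was read by ONE-Glo luminescence after 30 min at room temperature.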
# HT1080NT lethal = kills 2HG-producing HT-1080-NT fibrosarcoma cells | 1.6% of 360,000 active | Potency, µM (top dose mostly 46.1 µM), hits mostly cytotoxic | HT-1080-NT fibrosarcoma viability, CellTiter-Glo ATP luminescence, 48 h | AID 686970;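 note: NT is the 2HG producing partner of a matched IDH1 knockdown line; nearly all actives have a fitted effect of over 55% in size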
#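 A 48-hour cytotoxicity screen used HT-1080-NT cells plated 2 hours before compound delivery. ATP-based CellTiter-Glo luminescence measured viability, normalized to DMSO and no-cell controls.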
# DT40 TDP1 CPT = DT40-hTDP1 cell growth loss with CPT | 12% of 420,000 active | chicken DT40 Tdp1-/-;hTDP1 cells + 20 nM CPT, ATP luminescence, 48 h | Potency, µM (top dose mostly 46.2 µM), hits mostly inhibitors; note: nearly all actives have a fitted effect of over 55% in size
#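 Chicken DT40 Tdp1-/- cells stably complemented with human TDP1 were seeded at 400 cells/well in medium containing 20 nM camptothecin, exposed to pin-transferred compounds, and grown at 37 °C for at least 48 hr. Viability was read as ATP luminescence.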
# DT40 TDP1 no CPT = qHTS for Inhibitors of human tyrosyl-DNA phosphodiesterase 1 (TDP1): qHTS in cells in absence of CPT | DT40 Tdp1-/- hTDP1 cells, no CPT, ATP luminescence, 48 h | Potency, µM (doses to about 46.2 µM), usual class: inhibitors | 15% of 420,000 active | AID 686978, 2013; note: nearly all actives have a fitted effect of over 55% in size
#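 Growth kinetics read by CellTiter-Glo luminescence after ≥48 hr at 37 °C. Cells: DT40 Tdp1-/- stably carrying human TDP1, 400 per well, compound exposure in the absence of CPT (DMSO vehicle).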
# HT1080 IDH1KD tx = HT-1080 IDH1 knockdown cell toxicity (counter line); HT-1080 IDH1 knockdown viability, ATP luminescence, 48 h; AID 686971; Potency, µM (titrated, usually from 46.1 µM), most hits filed as cytotoxic; 2% of 360,000 active
#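 Assay cells: HT-1080 with IDH1 knockdown, 750 per well, RPMI/5% FBS. Exposure: 48 h at 37 °C following 2 h pre-incubation. Read: CellTiter-Glo luminescence; fitted concentration-response, curve class assigned.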
# IL1B secr inh = blocks inflammasome-driven IL-1 beta release; THP-1 LPS/ATP IL-1B secretion, AlphaLISA, 16 h; active compounds read low; activity change, % at 57.5 µM; 4.7% of 360,000 active; AID 743279; in the data active = activity change below about -50%; inconclusive = mostly about -30% to -49%
#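 THP-1 cells pretreated 1 hr with compounds (up to 57.5 uM final), then stimulated with LPS (250 ng/mL final) plus ATP (1.25 mM final); secreted IL-1B measured by AlphaLISA after 16 hr, decreased signal indicating inhibition.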
# Hits are given with their value; n = inactive; u = inconclusive; x = not tested or not shown; [ ] = another dose, or the depositor's remark. In the library only some 19% were active in any assay of this set; here they are far more common. Unless noted, calls come from the whole dose curve; as a rule, active = well fitted curve in the direction sought with a large enough effect; inconclusive = small, poorly fitted or top-dose-only effect, or another doubt; inactive = no such curve, though single readings can be large; an effect the other way counts as inactive or inconclusive.
SMILES,ELG1 repair inh,HT1080NT lethal,DT40 TDP1 CPT,DT40 TDP1 no CPT,HT1080 IDH1KD tx,IL1B secr inh
CN1CCN(c2ncnc3ccc(-c4cccc(NS(C)(=O)=O)c4)cc23)CC1,x,x,3.66µM,6.51µM,x,x
COc1ccc(Br)cc1/C=N/NC(=O)C[n+]1ccccc1,n,n,18µM,13µM,n,n
Cc1cccc(OCC(=O)Nc2nc3c(s2)CC(C(C)(C)C)CC3)c1C (centres undefined),x,x,16.4µM,18.4µM,x,x
Fc1ccc(CN2CCC(Cc3ccccc3)CC2)cc1F,n,n,n,n,n,n
CCOc1ccc(OCCOc2ccc(/C=C/C(=O)O)cc2OCC)cc1,n,n,n,n,n,n
COc1ccc(/C=N/NC(=O)c2ccc(COc3cccc4cccnc34)cc2)cc1O,u,n,u,13µM,n,n
COc1ccc2c(c1)sc1ncc(C(=O)NCc3ccc(Cl)cc3)c(=O)n12,x,x,n,n,x,x
NC(=O)CSc1ccc(S(=O)(=O)N2CCCCC2)cn1,u,n[9.24 µM],n,n,n,n
CC(=O)c1ccc(NC(=S)Nc2ccc(Br)c(Cl)c2)cc1,n,n,u,u,n,u
COC(=O)CSc1ncc2c(n1)-c1ccccc1N(Cc1cccc(F)c1)S2(=O)=O,x,x,n,n,x,x
COc1ccc(C(=O)O/N=C(\N)Cc2ccc(Cl)c(Cl)c2)cc1OC,18µM,15µM,16µM,u,u,n
O=C(CCC(=O)c1ccc(Br)cc1)Nc1cccnc1,n,n,n,n,n,n
O=C(Nc1nc(-c2ccc(Cl)s2)cs1)c1ccncc1,n,n,9.2µM,9.2µM,n,n
O=C(Nc1ccc(C(=O)OCc2cc(=O)n3c4c(sc3n2)CCCC4)cc1)c1ccccc1,x,x,n,n,x,x
O=C(NCCN1CCOCC1)c1ccc2c(c1)N(Cc1ccccc1)C(=O)CS2,n,n,n,n,n,n
O=C(OCc1nnc(-c2ccccc2)o1)c1ccc(Cl)cc1,n,n,n,n,n,n
Cc1ccccc1NC(=O)Cc1nc(COC(=O)c2cccc(C)c2O)cs1,n,n,n,n,n,n
CCN(c1cccc(C)c1)S(=O)(=O)c1ccc(N2CCCCS2(=O)=O)cc1,x,x,13µM,23µM,x,x
NC(=O)c1cccc(-c2coc3c(C(=O)NCc4cccnc4)cccc23)c1,x,n,21µM,23µM,u,n
Cc1ccccc1N(CC(=O)Nc1ccc(F)cc1)S(C)(=O)=O,n,n,n,n,n,n
Cc1ccc(OC(C)C(=O)N=Nc2c(O)[nH]c3ccc([N+](=O)[O-])cc23)cc1 (centres undefined),n,n,u,u,n,n
O=c1[nH]cnc2c1ccn2C1OC(CO)C(O)C1O (centres undefined),x,x,0.16µM,0.15µM,x,n
COc1ccc(NC(=S)NC(NC(=O)CCl)C(Cl)(Cl)Cl)c([N+](=O)[O-])c1 (centres undefined),u,n,u,u,n,-50
Cc1cc(-c2ccc(N=Nc3ccc4c(S(=O)(=O)O)cc(S(=O)(=O)O)c(N)c4c3O)c(C)c2)ccc1N=Nc1ccc2c(S(=O)(=O)O)cc(S(=O)(=O)O)c(N)c2c1O,x,x,7.5µM,12µM,x,x
O=C1c2ccccc2N2C(=O)c3ccccc3C2N1Cc1ccco1 (centres undefined),u,n,23µM,18µM,n,u
CCOC(=O)c1c(C)[nH]c(CCC(=O)NCc2cc(Br)ccc2OC)c1C,x,x,u,18.4µM,x,x
Cc1ccc(C(=O)NCCC(=O)N2CCCC2)cc1,u,n,n,n,n,n
NS(=O)(=O)c1ccc(NC(=O)CN2CCN(c3ccc(F)cc3)CC2)cc1,x,x,n,n,x,x
COC(=O)C1=C(C)Nc2ncnn2C1c1ccc(OC(=O)c2ccccc2)cc1 (centres undefined),u,n,8.2µM,u,n,n
NN/C(=C\[N+](=O)[O-])Nc1ccccc1,u,n,u,21µM,n,n
